Laboratory results published in paper PMC5540273 (PLoS ONE, 2017).

Columns and labels:
Conditions in all cases: concentration: 1 μM, replicates: in singlicate; n = 1
FGFR1 = test system: FGFR1
FGFR2 = test system: FGFR2
FGFR3 = test system: FGFR3
FGFR4 = test system: FGFR4
FGR = test system: FGR
FLT1 = test system: FLT1
FLT3-autoinhibited = test system: FLT3-autoinhibited
FLT3 = test system: FLT3
FLT4 = test system: FLT4
FRK = test system: FRK
FYN = test system: FYN
GAK = test system: GAK
GCN2(Kin.Dom.2,S808G) = test system: T1, GCN2(Kin.Dom.2,S808G)
T1 construct: gene EIF2AK4

GRK1 = test system: GRK1
GRK2 = test system: T2, GRK2
T2 construct: gene ADRBK1

GRK3 = test system: T3, GRK3
T3 construct: gene ADRBK2

GRK4 = test system: GRK4
GRK7 = test system: GRK7
GSK3A = test system: GSK3A
GSK3B = test system: GSK3B
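Also: KINOMEscan kinase panel screen.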

CS(=O)(=O)c1cccc(CNc2nc(Nc3ccc4c(c3)CCC(=O)N4)ncc2C(F)(F)F)c1
%Inh (FGFR1): 63% | %Inh (FGFR2): 65% | %Inh (FGFR3): 36% | %Inh (FGFR4): 32% | %Inh (FGR): 0% | %Inh (FLT1): 77% | %Inh (FLT3-autoinhibited): 54% | %Inh (FLT3): 99% | %Inh (FLT4): 89% | %Inh (FRK): 0% | %Inh (FYN): 10% | %Inh (GAK): 16% | %Inh (GCN2(Kin.Dom.2,S808G)): 0% | %Inh (GRK1): 24% | %Inh (GRK2): 0% | %Inh (GRK3): 0% | %Inh (GRK4): 0% | %Inh (GRK7): 0% | %Inh (GSK3A): 55% | %Inh (GSK3B): 0%

CN(c1ccc(F)c(NC(=O)c2cccc(OC(C)(C)C#N)c2Cl)c1)c1ccc2nc(NC(=O)C3CC3)sc2n1
%Inh (FGFR1): 48% | %Inh (FGFR2): 72% | %Inh (FGFR3): 8% | %Inh (FGFR4): 26% | %Inh (FGR): 84% | %Inh (FLT1): 95.8% | %Inh (FLT3-autoinhibited): 0% | %Inh (FLT3): 96.7% | %Inh (FLT4): 99.8% | %Inh (FRK): 71% | %Inh (FYN): 79% | %Inh (GAK): 0% | %Inh (GCN2(Kin.Dom.2,S808G)): 0% | %Inh (GRK1): 0% | %Inh (GRK2): 0% | %Inh (GRK3): 6% | %Inh (GRK4): 4% | %Inh (GRK7): 21% | %Inh (GSK3A): 4% | %Inh (GSK3B): 0%

CN1CCN(Cc2ccc(NC(=O)Nc3ccc(N(C)c4ccnc(Nc5ccc(CS(C)(=O)=O)cc5)n4)cc3)cc2)CC1.Cl [GW827654]
%Inh (FGFR1): 5% | %Inh (FGFR2): 23% | %Inh (FGFR3): 9% | %Inh (FGFR4): 0% | %Inh (FGR): 49% | %Inh (FLT1): 99.8% | %Inh (FLT3-autoinhibited): 95.2% | %Inh (FLT3): 99.8% | %Inh (FLT4): 100% | %Inh (FRK): 84% | %Inh (FYN): 40% | %Inh (GAK): 36% | %Inh (GCN2(Kin.Dom.2,S808G)): 17% | %Inh (GRK1): 9% | %Inh (GRK2): 27% | %Inh (GRK3): 21% | %Inh (GRK4): 86% | %Inh (GRK7): 3% | %Inh (GSK3A): 4% | %Inh (GSK3B): 32%

Fc1cc(Cl)ccc1Nc1ccnc2cc(-c3ccc(CN4CCOCC4)o3)ccc12 [GW560109]
%Inh (FGFR1): 40% | %Inh (FGFR2): 33% | %Inh (FGFR3): 26% | %Inh (FGFR4): 30% | %Inh (FGR): 91.2% | %Inh (FLT1): 86% | %Inh (FLT3-autoinhibited): 6% | %Inh (FLT3): 53% | %Inh (FLT4): 88% | %Inh (FRK): 86% | %Inh (FYN): 90.9% | %Inh (GAK): 84% | %Inh (GCN2(Kin.Dom.2,S808G)): 13% | %Inh (GRK1): 5% | %Inh (GRK2): 0% | %Inh (GRK3): 46% | %Inh (GRK4): 2% | %Inh (GRK7): 0% | %Inh (GSK3A): 1% | %Inh (GSK3B): 24%

COC(=O)Nc1nc2ccc(Oc3ccc(NC(=O)Nc4cc(C(F)(F)F)ccc4F)cc3)cc2[nH]1.Cl [GW654607]
%Inh (FGFR1): 26% | %Inh (FGFR2): 63% | %Inh (FGFR3): 11% | %Inh (FGFR4): 17% | %Inh (FGR): 12% | %Inh (FLT1): 99.6% | %Inh (FLT3-autoinhibited): 27% | %Inh (FLT3): 99% | %Inh (FLT4): 99.9% | %Inh (FRK): 94.7% | %Inh (FYN): 54% | %Inh (GAK): 0% | %Inh (GCN2(Kin.Dom.2,S808G)): 6% | %Inh (GRK1): 0% | %Inh (GRK2): 0% | %Inh (GRK3): 0% | %Inh (GRK4): 11% | %Inh (GRK7): 0% | %Inh (GSK3A): 4% | %Inh (GSK3B): 9%
